# RORg inh: inhibitors of mouse ROR gamma transcriptional activity; P51450; Drosophila S2 Gal4-RORgamma UAS-luciferase reporter, 20 h; 5.4% of 310,000 active; Potency, µM (highest dose often 53.6 µM), without a hit: at the highest dose activity change, negative = inhibition, most hits filed as inhibitors; AID 2551; note: potency is the fitted concentration of half-maximal effect; % is set by controls: 0 for no effect and ±100 for the full control effect; nearly all actives have a fitted effect of over 60% in size
# Target sequence (P51450 whole entry, looked up, the tested form may be a part): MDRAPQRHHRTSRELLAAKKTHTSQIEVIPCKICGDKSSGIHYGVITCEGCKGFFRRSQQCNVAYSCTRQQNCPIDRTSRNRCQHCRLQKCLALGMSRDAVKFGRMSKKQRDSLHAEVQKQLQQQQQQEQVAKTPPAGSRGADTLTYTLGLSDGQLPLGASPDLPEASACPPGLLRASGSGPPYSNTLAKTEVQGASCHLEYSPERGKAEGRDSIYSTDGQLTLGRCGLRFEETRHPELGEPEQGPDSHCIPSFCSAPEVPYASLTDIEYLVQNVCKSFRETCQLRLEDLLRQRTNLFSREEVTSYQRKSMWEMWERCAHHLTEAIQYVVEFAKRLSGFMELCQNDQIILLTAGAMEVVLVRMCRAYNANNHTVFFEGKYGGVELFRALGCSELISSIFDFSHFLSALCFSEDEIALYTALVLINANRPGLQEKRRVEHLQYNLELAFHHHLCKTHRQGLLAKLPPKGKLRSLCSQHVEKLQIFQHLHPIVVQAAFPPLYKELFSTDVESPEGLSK
#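 Drosophila S2 cells stably expressing Gal4-DBD/mouse RORγ fusion under metallothionein promoter plus UAS-luciferase; compound 1 h, then 700 uM CuSO4 induction for 20 h at ambient temperature; inhibition read as reduced luminescence.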
# TRPV1 agonist: human TRPV1 agonism; TRPV1-expressing cells, Fluo-8 calcium influx, agonist mode; activation, % at 8.33 µM; 0.19% of 320,000 active; in the data active = activation above about 80%; inconclusive = between about 30% and that limit; note: 0% is about no effect
#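 Cells expressing TRPV1 were dye-loaded with Fluo-8 and read kinetically: 10 s baseline, 3 min after compound (agonist portion), then 2 min after EC20 capsaicin (allosteric enhancer portion). Calcium-bound dye fluorescence at 480/520 nm.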
# TRPV1 PAM: enhances activation of the human vanilloid receptor TRPV1. Q8NER1. potentiation, % at 8.33 µM. AID 540277. TRPV1-expressing cells, Fluo-8 calcium influx, capsaicin EC20 potentiation. 0.02% of 320,000 active; in the data active = potentiation above about 80%; inconclusive = between about 30% and that limit; note: 0% is about no effect
#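 TRPV1-expressing cells were cultured overnight at 35.5C and loaded with Fluo-8 calcium dye for 40 to 90 min at room temperature. After a 10 s baseline, compound was added and calcium influx was read kinetically for 3 min (ex 480/em 520 nm).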
# uPA surface inh: cell surface uPA generation inhibition; 0.31% of 330,000 active; Potency, µM (doses to about 38.3 µM), for inactives: at the highest dose activity change, negative = inhibition, usual class: inhibitors; cell surface uPA generation assay, qHTS; active = well fitted inhibition curve with a large enough effect; inconclusive = small, poorly fitted or top-dose-only effect; inactive = no such curve, though single readings can be large or run the other way; tested in mouse RAW 264.7 cells; note: potency is the fitted concentration of half-maximal effect; % is set by controls: 0 for no effect and ±100 for the full control effect; nearly all actives have a fitted effect of over 55% in size
# VP16 counter: inhibits Gal4-VP16 luciferase reporter, ROR gamma counter-screen. Drosophila S2 Gal4-VP16 UAS-luciferase, luminescence, 20 h. 3.5% of 310,000 active. Potency, µM (top dose mostly 53.6 µM), without a hit: at the highest dose activity, negative = inhibition, most hits filed as inhibitors;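 note: Gal4-VP16 expression switched on by copper sulfate through the metallothionein promoter; potency is the fitted concentration of half-maximal effect; % is set by controls: 0 for no effect and ±100 for the full control effect; nearly all actives have a fitted effect of over 50% in size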
# * hit, by the source's call; ? = inconclusive; . = not tested or not shown; ! = a repeat was not active. Rows were chosen to be rich in hits. Some 5.8% of all compounds tested hit in one or more screens of this group. Unless noted, calls come from the whole dose curve; as a rule, active = well fitted curve in the direction sought with a large enough effect; inconclusive = small, poorly fitted or top-dose-only effect, or another doubt; inactive = no such curve, though single readings can be large; an effect the other way counts as inactive or inconclusive.
SMILES,RORg inh,TRPV1 agonist,TRPV1 PAM,uPA surface inh,VP16 counter
Cn1c(C(=O)N2CCN(C(=O)c3ccco3)CC2)cc2c(=O)n3ccccc3nc21,25%,13,?,-3%,14µM*
CN1CCN(CC(=O)Nc2sc3c(c2C(=O)Nc2ccccc2)CCCC3)CC1,-14%,2,-3,-29%,-21%
C/C(=N\NC(=O)c1cc(C)[nH]n1)c1cccs1,13µM*,1,12,-9%,10µM*
CCOc1ccc(/C=N/Nc2ccccn2)cc1OC,10µM*,0,-4,-7%,?
Fc1ccc(-c2nnc(-c3ccc(Cl)cc3Cl)o2)cc1,14µM*,?,-10,?,10µM*
CC(C)C[C@H](NC(=O)c1nc[nH]c1C(=O)N1CCN(C(=O)OC(C)(C)C)CC1)C(=O)OC(C)(C)C,2.8µM*,1,-3,-18%,?
COC(=O)CNC(=O)[C@@]1(C)C=C[C@@H](Cc2ccccc2)N1C(C)=O,0%,.,.,.,-15%
CCOc1ccccc1NC(=S)NCc1ccccc1,7.1µM*,-1,6,-2%,8.9µM*
CCC(=O)NC(=S)Nc1ccc(NC(=O)c2cc3ccccc3o2)c(OC)c1,4.5µM*,3,1,4%,?
CCCCN(C(=O)C(C)Oc1ccc(Cl)cc1)c1c(N)n(CCCC)c(=O)[nH]c1=O (stereo unspecified),.,1,6,6%,.
CCN=c1scc(-c2ccccc2)n1/N=C/c1ccccn1,4.5µM*,8,-8,-5%,7.9µM*
COc1ccc(CNS(=O)(=O)c2ccc3c(c2)CCN3C(=O)C2CCC2)cc1,15%,5,-1,3%,1%
O=S(=O)(O)c1ccc(N=Nc2ccccc2)cc1,3%,-2,14,6%,-4%
Brc1ccc(-c2cn3ccccc3n2)cc1,-16%,?,-17,-12%,-20%
CC1CN(CCCCN2C(=O)c3ccccc3C2=O)CC(C)O1 (stereo unspecified),-5%,-6,4,1%,-13%
CN(C)c1ncc2nc(CCc3ccccc3)c(=O)n(Cc3cccs3)c2n1,11%,.,.,.,-13%
CCOC(=O)c1sc(NC(=S)NC(=O)C23CC4CC(CC(C4)C2)C3)cc1C,6.3µM*,-4,1,10%,10µM*
O=C(Nc1cc(Cl)cc2c1[nH]c1cnccc12)c1cccnc1,-10%,.,.,.,-14%
COc1ccc(-n2c(=S)[nH]c3cc(C(=O)Nc4cc(C(N)=O)ccc4OC)ccc3c2=O)c(OC)c1,-56%,-3,1,.,-3%
CC(C)CC1CC(C)(c2csc(NNC(=O)c3ccccc3)n2)OC1=O (stereo unspecified),10µM*,12,-8,-1%,-26%
Cc1ccc(S(=O)(=O)NC(C(=O)N2CCOCCOCCOCC2)C(C)C)cc1 (stereo unspecified),-1%,5,-11,-2%,6%
CC1Cc2ccccc2N1C(=S)NC(=O)C1(C)CC1(Cl)Cl (stereo unspecified),0.63µM*,2,2,3%,2.2µM*
CN1C=CC(=C2C=CN(C)C=C2)C=C1,4%,.,.,.,-4%
O=S(=O)(Nc1ncccn1)c1ccc(NC(=S)Nc2cccc(Cl)c2)cc1,11µM*,-3,8,.,?
O=C(CCl)N1CCCC1c1ccc2c(c1)OCCO2 (stereo unspecified),4.5µM*,6,6,-2%,?
SMILES,RORg inh,TRPV1 agonist,TRPV1 PAM,uPA surface inh,VP16 counter
Cc1cccc(C)c1NC(=S)NN(Cc1ccccc1)c1ccccc1,5µM*,?,-3,-5%,?
CC(=O)N1CCN(C(=S)NC(=O)c2c(-c3ccccc3Cl)noc2C)CC1,1.6µM*,-2,4,-2%,5µM*
Cc1ccc(Cc2ccc(C(=O)NNC(N)=S)o2)cc1,10µM*,2,-41,0%,-16%
COc1ccc(C=NNC(=S)NN=Cc2ccc(OC)c(OC)c2)cc1OC,.,.,.,-10%,.
CC12CC3CC(C)(C1)CC(C(=O)NC(=S)N1CCCCC1)(C3)C2,0.45µM*,?,-5,-3%,?
COc1ccc(NC(=O)COc2ccc(/C=N/O)cc2OC)cc1,?,1,12,-5%,?
CCN(c1ccccc1)S(=O)(=O)c1ccc(C(=O)Nc2nnc(CSC)o2)cc1,0.35µM*,-4,13,?,0.89µM*
COc1ccc(-c2cn(-c3ccccc3)c(=S)[nH]2)cc1OC,5.6µM*,-1,3,-13%,11µM*
CC(=O)Nc1ccc(S(=O)(=O)Oc2cccc(N3C(=O)C4CC=CCC4C3=O)c2)cc1 (stereo unspecified),15%,3,1,0%,5%
Cc1sc2ncn(CC(=O)Nc3ccccc3F)c(=O)c2c1-c1ccccc1,13%,-1,2,19%,0%
O=C(CSc1ncn[nH]1)Nc1ccccc1Sc1ccccc1,22%,-2,-1,.,-1%
Cc1cccc(C(=O)NC(=S)NCc2cccnc2)c1,16µM*,-6,-4,6%,?
COc1cc(SC#N)ccc1N=Cc1c(C)[nH]n(-c2ccc(Cl)cc2)c1=O,5.6µM*,2,0,0%,5.6µM*
O=C(CNC(=O)C1COc2ccccc2O1)N/N=C\c1cccc(O)c1 (stereo unspecified),13%,6,-4,-3%,4%
O=C(N/N=C/c1ccc(Cl)cc1Cl)c1cccc(N2CCCC2=O)c1,8%,-2,13,-4%,-3%
CCOc1cc(-c2nc3ccccn3c2NCC2CCCO2)ccc1O (stereo unspecified),13%,3,19,-1%,?
Cc1ccc(NS(=O)(=O)c2ccccc2)c(C)c1,.,-3,-5,.,.
Cc1nc([N+](=O)[O-])c(Br)n1Cc1ccccc1,?,11,-6,10µM*,?
Cc1cccc(NC(=S)c2nc3ccccc3s2)c1,1.1µM*,1,5,1%,5µM*
Cc1c(Cl)c(-c2n[nH]c(=S)n2Cc2ccco2)nn1C,11µM*,0,9,7%,-24%
Cc1nn(C(=O)c2ccco2)c(C)c1Br,10%,10,6,4%,-1%
Cc1nc2ccccc2c(=O)n1NC(=O)C1CCC(C(C)(C)C)CC1 (stereo unspecified),-1%,82*,3,1%,-3%
COc1ccc(NC(=S)Nc2ccc(OCc3ccccc3)cc2)c(OC)c1,7.1µM*,5,-18,1%,7.1µM*

# Source: PubChem
